The results in this text go back to PubChem BioAssay (EPA / NIEHS).

Values joined by “and” are separate entries in the source; they are usually repeats but may differ in a detail not shown here. Equal values may be shown once. Some structures have more than one record in an assay (separate samples or runs), and their calls can disagree. Active and inactive are the calls of the source. The calls were made as follows: active = hit-call score of the fitted dose curve at least 0.9, where 1 is the maximum; inactive = score below 0.9.

Read-out in assay [1]: Thrombomodulin, THBD (gene 7056)
Description: BSK_CASM3C_Thrombomodulin: BioMAP Diversity Plus: CASM3C Assay for Thrombomodulin Biomarker Activity (AID 2283051).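 Also: thrombomodulin protein level measured by ELISA 24 h after dosing.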 Particulars: primary human coronary artery smooth muscle cells; actives raise or lower the signal.

Read-out in assay [2]: Tissue Factor, F3 (gene 2152)
Kind of assay: BSK_CASM3C_TissueFactor: BioMAP Diversity Plus: CASM3C Assay for Tissue Factor Biomarker Activity (AID 2283052).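 Also: cell surface tissue factor protein level read by ELISA.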 Particulars: primary human coronary artery smooth muscle cells; actives raise or lower the signal.

Read-out in assay [3]: Interferon-gamma inducible Protein 10 (IP10), CXCL10 (gene 3627)
Description: BSK_hDFCGF_IP10: BioMAP Diversity Plus: hDFCGF Assay for Interferon-gamma inducible Protein 10 (IP10) Biomarker Activity (AID 2283053). Particulars: primary human foreskin fibroblasts; actives raise or lower the signal. In short, it runs like this:
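Primary foreskin fibroblasts, human; 24 h compound exposure; IP-10 by ELISA; bidirectional fit vs DMSO.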

Read-out in assay [4]: Urokinase-type plasminogen activator receptor (uPAR), PLAUR (gene 5329)
Description: BSK_CASM3C_uPAR: BioMAP Diversity Plus: CASM3C Assay for Urokinase-type plasminogen activator receptor (uPAR) Biomarker Activity (AID 2283054).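 Also: cell-surface uPAR protein level quantified by ELISA.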 Particulars: primary human coronary artery smooth muscle cells; actives raise or lower the signal.

Read-out in assay [5]: Vascular cell adhesion molecule 1 (VCAM1), VCAM1 (gene 7412)
Description: BSK_CASM3C_VCAM1: BioMAP Diversity Plus: CASM3C Assay for Vascular cell adhesion molecule 1 (VCAM1) Biomarker Activity (AID 2283055).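 Also: VCAM-1 protein level quantified by ELISA on the cells.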 Particulars: primary human coronary artery smooth muscle cells; actives raise or lower the signal.

Read-out in assay [6]: Collagen III, COL3A1 (gene 1281)
Description: BSK_hDFCGF_CollagenIII: BioMAP Diversity Plus: hDFCGF Assay for Collagen III Biomarker Activity (AID 2283056). As to conditions: primary human foreskin fibroblasts; actives raise or lower the signal. In short, it runs like this: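 ELISA read-out of collagen III from human skin fibroblast cultures sampled 24 h post-dosing. Values were derived by bidirectional fitting relative to the DMSO vehicle control.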

Read-out in assay [7]: Epidermal growth factor receptor (EGFR), EGFR (gene 1956)
Description: BSK_hDFCGF_EGFR: BioMAP Diversity Plus: hDFCGF Assay for Epidermal growth factor receptor (EGFR) Biomarker Activity (AID 2283057). As to conditions: primary human foreskin fibroblasts; actives raise or lower the signal. In short, it runs like this: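 hDFCGF system, primary human foreskin fibroblasts; compound 24 h; EGFR measured by ELISA; DMSO = negative control/baseline; bidirectional fitting.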

Read-out in assay [8]: Interleukin-8 (IL8), CXCL8 (gene 3576)
Kind of assay: BSK_hDFCGF_IL8: BioMAP Diversity Plus: hDFCGF Assay for Interleukin-8 (IL8) Biomarker Activity (AID 2283058). As to conditions: primary human foreskin fibroblasts; actives raise or lower the signal. In short, it runs like this: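 Cells used are human skin primary fibroblasts. Chemical is added, cultures run 24 h, then IL-8 is quantified by ELISA, and gain or loss versus DMSO control is fitted in both directions.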

Assay [9] is described as follows: BSK_hDFCGF_Proliferation: Cell Proliferation Assessment in the BioMAP Diversity Plus: hDFCGF Assay (AID 2283059).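 Also: curves fitted for both rise and fall of signal versus DMSO baseline.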 As to conditions: primary human foreskin fibroblasts. In short, it runs like this:
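Sub-confluent human foreskin fibroblast cultures receive test chemical […]. Relative cell number is quantified by sulforhodamine B staining (0.1%, after 10% TCA fixation) at 560 nm, with bidirectional fitting referenced to DMSO.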

Read-out in assay [10]: Macrophage colony-stimulating factor (MCSF), CSF1 (gene 1435)
Kind of assay: BSK_hDFCGF_MCSF: BioMAP Diversity Plus: hDFCGF Assay for Macrophage colony-stimulating factor (MCSF) Biomarker Activity (AID 2283060). As to conditions: primary human foreskin fibroblasts; actives raise or lower the signal. In short, it runs like this:
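Primary human foreskin fibroblasts dosed with chemical; 24 h later, M-CSF quantified by ELISA; curves fitted in both directions vs DMSO negative control.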

A short description of assay [11]: BSK_hDFCGF_SRB: Viability Assessment in the BioMAP Diversity Plus: hDFCGF Assay (AID 2283061).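 Also: cells exposed to compound for 24 h before the read.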 As to conditions: primary human foreskin fibroblasts. In short, it runs like this:
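Readout is SRB absorbance at 560 nm, reflecting total protein in parallel cultures of human foreskin fibroblasts harvested 24 h after chemical dosing. Activity was fitted bidirectionally relative to DMSO.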

Read-out in assay [12]: TIMP metallopeptidase inhibitor 1 (TIMP1), TIMP1 (gene 7076)
Kind of assay: BSK_hDFCGF_TIMP1: BioMAP Diversity Plus: hDFCGF Assay for TIMP metallopeptidase inhibitor 1 (TIMP1) Biomarker Activity (AID 2283062). As to conditions: primary human foreskin fibroblasts; actives raise or lower the signal. In short, it runs like this:
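Human skin fibroblasts (primary), hDFCGF system; compound exposure 24 h; TIMP-1 by ELISA; bidirectional fit vs DMSO negative control; overt cytotoxicity by SRB in parallel wells.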

Read-out in assay [13]: Monokine induced gamma interferon (MIG), CXCL9 (gene 4283)
Kind of assay: BSK_hDFCGF_MIG: BioMAP Diversity Plus: hDFCGF Assay for Monokine induced gamma interferon (MIG) Biomarker Activity (AID 2283063). Particulars: primary human foreskin fibroblasts; actives raise or lower the signal. In short, it runs like this: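 Chemicals were added to primary human foreskin fibroblast cultures, which were sampled 24 h later. MIG levels were then quantified by ELISA and responses fitted in both directions relative to DMSO.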

Read-out in assay [14]: Vascular cell adhesion molecule 1 (VCAM1), VCAM1 (gene 7412)
Description: BSK_hDFCGF_VCAM1: BioMAP Diversity Plus: hDFCGF Assay for Vascular cell adhesion molecule 1 (VCAM1) Biomarker Activity (AID 2283065). As to conditions: primary human foreskin fibroblasts; actives raise or lower the signal. In short, it runs like this:
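Human foreskin fibroblast primary cells, chemical exposure 24 h; VCAM-1 by ELISA; bidirectional fit, DMSO = negative control/baseline.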

Read-out in assay [15]: Plasminogen activator inhibitor-1 (PAI1), SERPINE1 (gene 5054)
Kind of assay: BSK_hDFCGF_PAI1: BioMAP Diversity Plus: hDFCGF Assay for Plasminogen activator inhibitor-1 (PAI1) Biomarker Activity (AID 2283066). Particulars: primary human foreskin fibroblasts; actives raise or lower the signal. In short, it runs like this:
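Primary dermal fibroblasts (human foreskin), hDFCGF system; compound 24 h; PAI-1 by ELISA; bidirectional fit vs DMSO control.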

Read-out in assay [16]: Intercellular Adhesion Molecule 1 (ICAM1), ICAM1 (gene 3383)
Description: BSK_KF3CT_ICAM1: BioMAP Diversity Plus: KF3CT Assay for Intercellular Adhesion Molecule 1 (ICAM1) Biomarker Activity (AID 2283067). As to conditions: primary human keratinocytes with fibroblasts; actives raise or lower the signal. In short, it runs like this:
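ICAM-1 levels are measured by ELISA 24 h after dosing a primary human co-culture of keratinocytes and foreskin fibroblasts. Activity in either direction is fitted relative to DMSO vehicle.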

Read-out in assay [17]: Interferon-gamma inducible Protein 10 (IP10), CXCL10 (gene 3627)
Kind of assay: BSK_KF3CT_IP10: BioMAP Diversity Plus: KF3CT Assay for Interferon-gamma inducible Protein 10 (IP10) Biomarker Activity (AID 2283068). As to conditions: primary human keratinocytes with fibroblasts; actives raise or lower the signal. In short, it runs like this:
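ELISA read-out of IP-10 after 24 h chemical dosing of human skin primary co-culture (keratinocytes, foreskin fibroblasts). Gain or loss of signal relative to DMSO, bidirectional curve fit.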

Assay [18] in a line: BSK_KF3CT_SRB: Viability Assessment in the BioMAP Diversity Plus: KF3CT Assay (AID 2283069).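 Also: total protein by sulforhodamine B staining as a cytotoxicity measure; read 24 h after compound addition.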 Particulars: primary human keratinocytes with fibroblasts. In short, it runs like this: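 Human primary keratinocyte plus foreskin fibroblast co-culture exposed to chemicals for 24 h. Total protein measured by 0.1% sulforhodamine B staining after 10% TCA fixation, read at 560 nm; bidirectional fitting versus DMSO baseline.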

Read-out in assay [19]: Interleukin-1 alpha (IL1a), IL1A (gene 3552)
Kind of assay: BSK_KF3CT_IL1a: BioMAP Diversity Plus: KF3CT Assay for Interleukin-1 alpha (IL1a) Biomarker Activity (AID 2283070). Particulars: primary human keratinocytes with fibroblasts; actives raise or lower the signal. In short, it runs like this: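 Human keratinocyte plus foreskin fibroblast primary co-culture, sampled 24 h after chemical dosing. IL-1a measured by ELISA; responses fitted bidirectionally against DMSO baseline (negative control), so gain or loss of signal both count.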

Read-out in assay [20]: Matrix Metallopeptidase 1 (MMP1), MMP1 (gene 4312)
Kind of assay: BSK_hDFCGF_MMP1: BioMAP Diversity Plus: hDFCGF Assay for Matrix Metallopeptidase 1 (MMP1) Biomarker Activity (AID 2283064). Particulars: primary human foreskin fibroblasts; actives raise or lower the signal. In short, it runs like this:
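Primary human foreskin fibroblasts in the hDFCGF system were dosed with test chemical, and MMP1 was measured by ELISA 24 h later. Values come from bidirectional curve fitting against the DMSO baseline.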

In the case of `C=CCOC(=O)CCC1CCCCC1`, the result in [1], in assay [2], in assay [3], in assay [4], in assay [5] and in assay [6] was inactive. Further, the result in assay [7], in assay [8], in assay [10], in assay [11], in [12] and in assay [13] was inactive. Besides, the result in assay [14], in assay [15], in [16], in assay [17], in assay [18] and in assay [19] was inactive. Also, in assay [9], the AC50 (in general, the concentration giving half of the maximal activity seen) was 30.8 µM (active) and 37.8 µM (active).

Consider `O=[N+]([O-])c1cc(C(F)(F)F)ccc1Cl`, for which the outcome in assay [1], in assay [2], in [3], in [4], in assay [5] and in assay [6] was inactive. Besides, the result in [7], in assay [8], in assay [10], in assay [11], in assay [12] and in [13] was inactive. In addition, the outcome in [14], in assay [15], in [16], in assay [17], in assay [18] and in assay [19] was inactive. Further, in assay [9], the AC50 was 17.1 nM (active).

Turning to `Nc1cc([N+](=O)[O-])ccc1Cl`, the outcome in [1], in [2], in [3], in assay [4], in [5] and in assay [6] was inactive. Besides, the result in assay [7], in assay [8], in assay [9], in assay [10], in assay [11] and in [12] was inactive. Also, the result in [13], in [14], in assay [15], in assay [16], in assay [17] and in assay [18] was inactive. The outcome in assay [19] was inactive.

With `O=C(O)C[C@H](O)C[C@H](O)/C=C/c1c(C2CC2)nc2ccccc2c1-c1ccc(F)cc1`, the concentration at half-maximal activity (AC50) in assay [1] was 28.7 nM (active); in assay [2], 4.1 nM (active); in assay [5], 4.1 nM (active); in [9], 992 nM (active); in assay [15], 2960 nM (active). Moreover, the result in assay [3], in assay [4], in assay [6], in [7], in [8] and in assay [10] was inactive. For the same compound, the result in assay [11], in assay [12], in assay [13], in assay [20], in assay [14] and in assay [16] was inactive. The result in assay [17] and in assay [19] was inactive.

With `C=C[Si](OCC)(OCC)OCC`, the outcome in assay [1], in assay [2], in assay [3], in [4], in assay [5] and in [6] was inactive. The result in assay [7], in assay [8], in assay [10], in [11], in assay [12] and in assay [13] was inactive. In addition, the result in [14], in [15], in assay [16], in assay [17], in [18] and in assay [19] was inactive. The AC50 in assay [9] was 29200 nM (active).

As for `CCCCCCCCCCCCCCCCCC(=O)OCC(CC)CCCC` (stereo not drawn), the result in assay [1], in [2], in assay [3], in assay [4], in [5] and in assay [6] was inactive. Besides, the outcome in assay [7], in assay [8], in assay [9], in assay [10], in assay [11] and in assay [12] was inactive. Moreover, the outcome in [13], in [14], in [15], in [16], in [17] and in [19] was inactive.

On to `Nc1cc([N+](=O)[O-])ccc1O`, for which the AC50 is 20000 nM (active) in assay [1]; 20 µM (active) and 10.8 µM (active) in [9]; 1.16 µM (active) and 826 nM (active) in assay [11]; 1880 nM (active) in [13]. The result in assay [1], in [2], in assay [3], in [4], in assay [5] and in assay [6] was inactive. In addition, the result in assay [7], in assay [8], in [10], in [12], in assay [13] and in assay [14] was inactive. Further, the result in assay [15], in [16], in assay [17] and in [19] was inactive.
